Source: PubChem BioAssay

Each compound was assayed against Concanavalin-A (Canavalia ensiformis) (UniProt P02866) (assay: compounds binding concanavalin A lectin – biochemical, small-molecule microarray, Alexa647 label, 635 nm, artefact control for SMM control protein annotation, primary screen (AID 1127;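 also: z combines 667 nm emission intensity with signal-to-noise across three replicate slides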)). Conditions: ConA-A647 binding fluorescence, higher = more signal.
Concanavalin-A (Canavalia ensiformis), sequence (P02866 whole entry, looked up): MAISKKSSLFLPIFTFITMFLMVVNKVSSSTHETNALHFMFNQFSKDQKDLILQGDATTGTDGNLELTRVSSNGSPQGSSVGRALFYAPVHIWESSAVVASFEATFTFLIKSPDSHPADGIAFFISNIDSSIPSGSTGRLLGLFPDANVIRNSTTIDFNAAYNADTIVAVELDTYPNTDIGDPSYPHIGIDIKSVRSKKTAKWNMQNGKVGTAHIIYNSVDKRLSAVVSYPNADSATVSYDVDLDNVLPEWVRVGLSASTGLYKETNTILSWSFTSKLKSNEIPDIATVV

Row | Structure (SMILES) | composite z-score
1 | COC(=O)[C@@]1(Cc2ccc(OC)cc2)[C@H]2c3cc(C(=O)N(C)C)n(Cc4ccc(OC)c(OC)c4)c3C[C@H]2CN1C(=O)c1ccccc1 | 0.96
2 | CN1C(=O)C2C=CC(C(O)C=Cc3ccc([N+](=O)[O-])cc3)N(N3CCCCC3)C2C1=O (centres undefined) | 1.2
3 | C=CCOC(=O)[C@H]1[C@@H]2C(=O)O[C@@H](c3ccccc3)[C@@H](c3ccccc3)N2[C@@H](c2ccc(OCCOC(=O)[C@H]3C[C@H]4C(=O)N[C@@H](CCCC[N+](C)(C)C)C(=O)N4[C@H]3c3ccc(O)cc3)cc2)[C@]12C(=O)Nc1ccccc12 | 0.843
4 | [N-]=[N+]=Nc1ccccc1[C@@H]1OC(c2ccc(OCCCO)cc2)=N[C@]1(CCS(=O)(=O)c1ccccc1)C(=O)N1CCCCC1 | 1.2
